Outcome and AC50 data for 14 compounds are collected here from PubChem BioAssay (EPA / NIEHS).

For assay [1], the target named is Nucleoli Translocation, AR (gene 367) (UniProt P10275). The assay is described as follows: UPITT_HCI_U2OS_AR_TIF2_Nucleoli_Antagonist: University of Pittsburgh U2OS Androgen Receptor-Transcriptional Intermediary Factor 2 (AR-TIF2) Antagonism High Content Imaging Assay for Nucleoli Translocation (AID 2283997). In short, it runs like this: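 U2OS cells expressing RFP-tagged human AR and GFP-tagged TIF2 were imaged by high-content fluorescence microscopy for red AR signal in the nucleolar region. Compounds were screened at 20 uM final (0.2% DMSO), with activity fitted relative to DHT as baseline.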
Chain of Nucleoli Translocation, AR (gene 367) (P10275 whole entry, looked up): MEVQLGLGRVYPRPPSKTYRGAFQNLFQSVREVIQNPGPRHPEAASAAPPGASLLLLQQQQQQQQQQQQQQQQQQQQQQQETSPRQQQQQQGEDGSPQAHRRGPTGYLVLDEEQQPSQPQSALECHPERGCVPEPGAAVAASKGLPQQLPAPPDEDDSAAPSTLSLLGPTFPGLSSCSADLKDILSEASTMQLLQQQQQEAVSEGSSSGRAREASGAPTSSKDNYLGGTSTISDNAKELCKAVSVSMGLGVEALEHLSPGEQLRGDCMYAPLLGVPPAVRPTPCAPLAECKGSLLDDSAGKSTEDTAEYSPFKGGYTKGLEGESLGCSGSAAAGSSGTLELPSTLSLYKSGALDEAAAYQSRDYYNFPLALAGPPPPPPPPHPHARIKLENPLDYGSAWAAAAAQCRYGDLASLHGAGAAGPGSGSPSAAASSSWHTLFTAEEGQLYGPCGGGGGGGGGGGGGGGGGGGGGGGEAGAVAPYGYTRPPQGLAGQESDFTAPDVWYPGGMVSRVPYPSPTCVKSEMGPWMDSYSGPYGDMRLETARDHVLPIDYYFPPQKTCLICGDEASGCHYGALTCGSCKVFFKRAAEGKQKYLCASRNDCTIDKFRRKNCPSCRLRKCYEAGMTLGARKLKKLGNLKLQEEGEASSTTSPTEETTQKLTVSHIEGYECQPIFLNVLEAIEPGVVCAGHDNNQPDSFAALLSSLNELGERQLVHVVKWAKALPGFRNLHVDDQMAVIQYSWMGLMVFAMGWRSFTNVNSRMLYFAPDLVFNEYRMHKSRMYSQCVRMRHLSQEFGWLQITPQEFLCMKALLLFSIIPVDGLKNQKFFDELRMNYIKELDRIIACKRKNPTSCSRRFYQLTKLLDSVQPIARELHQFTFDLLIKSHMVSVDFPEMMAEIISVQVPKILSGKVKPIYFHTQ

Assay [2] has the same target. Put plainly: UPITT_HCI_U2OS_AR_TIF2_Nucleoli_Agonist: University of Pittsburgh U2OS Androgen Receptor-Transcriptional Intermediary Factor 2 (AR-TIF2) Agonism High Content Imaging Assay for Nucleoli Translocation (AID 2283998). The procedure, abridged: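 Readout is red (AR-RFP) fluorescence localized to nucleoli, measured by high-content imaging and analysed for increase relative to DMSO. Compound series spanned 0.195 to 50 uM final in 0.5% DMSO.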

In assay [3] the target is Ratio of Nucleoli Translocation and Cytoplasm, AR (gene 367) (UniProt P10275). Put plainly: UPITT_HCI_U2OS_AR_TIF2_Nucleoli_Cytoplasm_Ratio_Antagonist: University of Pittsburgh U2OS Androgen Receptor-Transcriptional Intermediary Factor 2 (AR-TIF2) Antagonism High Content Imaging Assay for Ratio of Nucleoli Translocation and Cytoplasm (AID 2283999).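 Further: antagonists lower the DHT-driven ratio of nucleolar to cytoplasmic red signal.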 The procedure, abridged:
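U2OS cells expressing RFP-tagged human AR and GFP-tagged TIF2; compounds tested at 20 uM final (0.2% DMSO) in primary screen, 0.195–50 uM (0.5% DMSO) for concentration response. Readout: nucleolar-to-cytoplasmic red fluorescence ratio by high-content imaging, fitted relative to DHT.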

Assay [4] has the same target. The assay is described as follows: UPITT_HCI_U2OS_AR_TIF2_Nucleoli_Cytoplasm_Ratio_Agonist: University of Pittsburgh U2OS Androgen Receptor-Transcriptional Intermediary Factor 2 (AR-TIF2) Agonism High Content Imaging Assay for Ratio of Nucleoli Translocation and Cytoplasm (AID 2284000).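 Further: hits raise the red nucleolar to cytoplasm ratio above vehicle.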 The procedure, abridged:
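U2OS cells expressing RFP-tagged human AR and GFP-tagged TIF2 were imaged by high-content fluorescence microscopy. The endpoint is the ratio of nucleolar to cytoplasmic red fluorescence, fitted for gain of signal relative to DMSO. Concentration-response spanned 0.195 to 50 uM final (0.5% DMSO).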

Assay [5] in a line: CCTE_Harrill_HTTr_Viability_MCF7: CCTE's 6-hour Cell Viability Assessment for the High-Throughput Transcriptomics (HTTr) Platform, in MCF-7 cells cultured in DMEM + 10% fetal bovine serum, Harrill Lab (AID 2284010; active means hit-call score of the fitted dose curve at least 0.9, where 1 is the maximum; inactive means score below 0.9). In short, it runs like this:
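Membrane integrity was scored by high-content imaging of propidium iodide dye exclusion after a 6 h exposure across an eight-point dilution series. Data were fitted bidirectionally relative to DMSO as negative control and baseline.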

A short description of assay [6]: CCTE_Harrill_HTTr_Apoptosis_MCF7: CCTE's 6-hour Apoptosis Assessment for the High-Throughput Transcriptomics (HTTr) Platform, in MCF-7 cells cultured in DMEM + 10% fetal bovine serum, Harrill Lab (AID 2284011; active means hit-call score of the fitted dose curve at least 0.9, where 1 is the maximum; inactive means score below 0.9). In short, it runs like this: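 MCF-7 (DMEM + 10% FBS), 384-well; 8-pt dilution series, 6 h chemical exposure; caspase-3/7 activation via CellEvent Caspase 3/7 Green, HCI; bidirectional fit vs DMSO.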

The nature of assay [7]: CCTE_Harrill_HTTr_CellCount_MCF7: CCTE's Cell Proliferation Assessment for the High-Throughput Transcriptomics (HTTr) Platform, Harrill Lab (AID 2284012).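 Further: cells exposed to compound for six hours; intended direction is loss of nuclei count meaning fewer cells.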 In short, it runs like this: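 MCF-7 cells were exposed for 6 h to an eight-point dilution series; Hoechst-labeled nuclei were counted by high content imaging. Curves were fitted bidirectionally against DMSO as negative control and baseline, with signal loss indicating reduced cell count.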

A further assay concerns DIO1 (gene 1733). The assay is described as follows: CCTE_GLTED_hDIO1: CCTE's human Deiodinase 1 (DIO1) Inhibition Assay, Great Lakes Toxicology and Ecology Division (GLTED) Lab (AID 2283987).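 Further: isolated human DIO1 enzyme in a cell-free setup rather than cells; enzyme activity read as free iodide liberated from substrate via Sandell-Kolthoff colorimetry.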 In short, it runs like this: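 Inhibition of human deiodinase 1 is scored as reduced iodide liberation after a 3 h enzyme–chemical incubation, detected colorimetrically by the Sandell-Kolthoff reaction against DMSO controls.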

Assay [8] is described as follows: CCTE_Simmons_MITO_basal_resp_rate: CCTE's HepG2 Seahorse XF Respirometric Screening Assay at Basal Respiratory State, Simmons Lab (AID 2284001; active means hit-call score of the fitted dose curve at least 0.9, where 1 is the maximum; inactive means score below 0.9). The conditions noted are these: actives raise or lower the signal. The procedure, abridged:
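HepG2 cells were given test chemicals at 7 concentrations, 125 nM to 100 uM final, and oxygen consumption rate was read every 6 min (3 min mix, 3 min measure) over 72 min. Basal-phase OCR was fitted bidirectionally against DMSO.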

Assay [9] is described as follows: CCTE_Simmons_MITO_max_resp_rate: CCTE's HepG2 Seahorse XF Respirometric Screening Assay at Maximal Respiratory State [uncoupled], Simmons Lab (AID 2284002; active means hit-call score of the fitted dose curve at least 0.9, where 1 is the maximum; inactive means score below 0.9). The conditions noted are these: actives raise or lower the signal. The procedure, abridged:
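Read-out is oxygen consumption rate at maximal respiration, taken after FCCP uncoupling of compound-treated HepG2 cells. Seven final concentrations from 125 nM to 100 uM were tested, each in three biological replicates.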

Assay [10] is described as follows: CCTE_Simmons_MITO_inhib_resp_rate: CCTE's HepG2 Seahorse XF Respirometric Screening Assay at Inhibited Respiratory State [full ETC block], Simmons Lab (AID 2284006; active means hit-call score of the fitted dose curve at least 0.9, where 1 is the maximum; inactive means score below 0.9). The conditions noted are these: actives raise or lower the signal. The procedure, abridged: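 HepG2 cells on Seahorse XF96; oxygen consumption measured after test compound, then FCCP, then rotenone/antimycin A injections over 72 min. Test chemicals at 7 concentrations, 125 nM–100 uM final. OCR fitted bidirectionally versus DMSO.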

The nature of assay [11]: CCTE_Shafer_MEA_acute_spike_number: CCTE's Neural Acute Assay for Total Number of Spikes, Shafer Lab (AID 2284008; active means hit-call score of the fitted dose curve at least 0.9, where 1 is the maximum; inactive means score below 0.9;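 further: curve fitted for decrease in spike count so AC50 reflects inhibitors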). The procedure, abridged: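 Read-out is the total spike count over 40 min, expressed as percent change from each well's own pre-treatment baseline and fitted in the loss direction against DMSO. Rat cortical neurons were exposed at 0.03-40 uM on DIV 13 or 15.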

The nature of assay [12]: CCTE_Shafer_MEA_acute_firing_rate_mean: CCTE's Neural Acute Assay for Mean Firing Rate, Shafer Lab (AID 2284009; active means hit-call score of the fitted dose curve at least 0.9, where 1 is the maximum; inactive means score below 0.9;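 further: analyzed for loss of signal so actives lower firing rate relative to DMSO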). The procedure, abridged: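 Read-out: well-mean spike rate (spikes/recording length/electrodes), % change from 40 min pre-dose baseline to 40 min with compound. Rat cortical cultures, DIV 13 or 15, 37 C; 0.03-40 uM; DMSO as negative control.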

Values joined by “and” are separate entries in the source; they are usually repeats but may differ in a detail not shown here. Identical values can stand only once. Inconclusive results are not listed. Active and inactive are the calls of the source. How the source made its calls, unless noted: active means hit-call score of the fitted dose curve at least 0.9, where 1 is the maximum; inconclusive means response in the unintended direction; inactive means score below 0.9.

Chain of Ratio of Nucleoli Translocation and Cytoplasm, AR (gene 367) (P10275 whole entry, looked up): as above

On to `CC(C)c1cccc(C(C)C)c1O`, for which the call in assay [1], in [2], in assay [3], in assay [4], in assay [5] and in assay [6] was inactive. For the same compound, the outcome in assay [7] was inactive.
A word on the AC50: it is the midpoint of the concentration-response curve, whichever way the signal moves. Turning to `C=CC(=O)OCCCCCC(C)C`, the AC50 in the assay on DIO1 (gene 1733) was 30.8 µM (active). Besides, the outcome in assay [1], in assay [2] and in assay [3] was inactive.
With `CCOP(=S)(OCC)Oc1nc(Cl)c(Cl)cc1Cl`, the AC50 in assay [1] is 50 µM (active). For the same compound, the outcome in assay [2], in assay [3], in assay [4], in assay [8], in assay [9] and in [10] was inactive. In addition, the result in [5], in assay [6] and in assay [7] was inactive.
For `CCSC(C)CC1CC(=O)C(C(CC)=NOC/C=C/Cl)=C(O)C1` (configuration not stated), the outcome in assay [1], in [2], in assay [3], in assay [4], in assay [5] and in assay [6] was inactive.
On to `CC(C)(c1ccccc1)c1ccc(O)c(C(C)(C)c2ccccc2)c1`, for which the compound was classed as inactive in assay [8], in [10] and in [5]. In addition, the AC50 in assay [9] was 50 µM (active); in assay [11], 8.24 µM (active); in assay [12] it was 8.32 µM (active).
With `Cc1ccccc1C(=O)Nc1cccc(OC(C)C)c1`, the compound was classed as inactive in assay [1], in assay [2], in assay [3], in [4], in assay [5] and in assay [6]. Further, the call in assay [7] was inactive.
As to `C[C@H]1O[C@@H](O[C@H]2[C@@H](O)C[C@H](O[C@H]3[C@@H](O)C[C@H](O[C@H]4CC[C@@]5(C)[C@H](CC[C@@H]6[C@@H]5CC[C@]5(C)[C@@H](C7=CC(=O)OC7)CC[C@]65O)C4)O[C@@H]3C)O[C@@H]2C)C[C@H](O)[C@@H]1O`, in [1], the AC50 is 8.23 µM (active) and 5.95 µM (active). For the same compound, the compound was classed as inactive in [2], in [3], in [4], in assay [5], in [6] and in assay [7].
Turning to `COP(=S)(OC)Oc1cc(Cl)c(Cl)cc1Cl`, the call in assay [1], in assay [2], in assay [3], in assay [4], in [5] and in [6] was inactive. Further, the call in [7] was inactive.
For the compound `C[C@H]1CCCC(=O)CCC/C=C/c2cc(O)cc(O)c2C(=O)O1`, the AC50 in assay [1] is 6.39 µM (active); in assay [2] it was 80.6 µM (active); in assay [4], 84.8 µM (active). The outcome in assay [5], in assay [6] and in assay [7] was inactive.
As for `c1cc[c]([Hg][c]2ccccc2)cc1`, the AC50 in [1] was 70.3 µM (active); in assay [3], 85.1 µM (active). The result in assay [2] and in assay [4] was inactive.
For the compound `CC(C)CCCCCCOC(=O)c1ccccc1C(=O)OCCCCCCC(C)C`, the result in assay [1], in assay [4], in assay [5], in assay [6] and in [7] was inactive.
On to `C=CCc1ccc(OC)cc1`, for which the call in [1], in assay [3] and in [4] was inactive.
For `O=C1C(Cl)=C(Cl)C(=O)c2ccccc21`, the AC50 with DIO1 (gene 1733) is 20 µM (active).
For `CCCCCCCCc1ccc(O)cc1`, the AC50 was 57.1 µM (active) with DIO1 (gene 1733); 50 µM (active) in assay [8]; 39.5 µM (active) in assay [9]; 3 µM (active) in [11]; 3.15 µM (active) in [12]. The outcome in assay [3], in [10], in assay [5] and in assay [7] was inactive.
